Screening data: PubChem, several laboratories
Sampled rows, rich in hits. Any-hit rate of the full collection: about 3.9%.
BoNT-A LC inh2: BoNT/A light chain protease inhibitors, primary screen, biochemical, flow cytometry, MLPCN library; Botulinum neurotoxin type A light chain protease (Clostridium botulinum A str. ATCC 3502); multiplex microsphere protease substrate cleavage; inhibition, % at 10 µM; 0.17% of 360,000 active; AID 588499, 2011; also: plate controls were buffer without enzyme for full effect and enzyme alone for no effect
DUSP3 inh: VHR1 phosphatase inhibitors, primary screen, biochemical, absorbance, uHTS. Dual specificity protein phosphatase 3 (Homo sapiens), P51452. recombinant VHR phosphatase, pNPP absorbance. inhibition, % at 13.3 µM. 0.52% of 290,000 active; in the data active = inhibition above about 50%
Target sequence (P51452 whole entry, looked up): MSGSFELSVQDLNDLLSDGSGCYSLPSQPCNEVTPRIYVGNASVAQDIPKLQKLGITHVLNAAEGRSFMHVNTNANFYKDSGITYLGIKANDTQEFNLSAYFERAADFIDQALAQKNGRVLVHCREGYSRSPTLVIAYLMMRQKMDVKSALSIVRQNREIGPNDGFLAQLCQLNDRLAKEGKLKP
Anthrax LF prot: Bacillus anthracis LF protease inhibitors, primary screen, biochemical, multiplex microsphere, MLPCN library; Lethal factor (Bacillus anthracis), P15917; multiplex microsphere protease cleavage assay; inhibition, % at 10 µM; 0.12% of 360,000 active; also: plate controls were buffer without enzyme for full effect and enzyme alone for no effect
SARS 3CLpro inh: SARS-CoV 3CLpro protease inhibitors, primary screen, biochemical, quenched FRET; inhibition, % at 6 µM; AID 1706, 2009; 0.14% of 290,000 active; Replicase polyprotein 1ab (Severe acute respiratory syndrome coronavirus), P0C6X7; recombinant SARS-CoV 3CLpro, quenched FRET peptide cleavage; in the data active = inhibition above about 12%
Autofluor counter: flagged as autofluorescent in microsphere protease counterscreen | 3.1% of 360,000 active | compound autofluorescence counterscreen, microsphere flow cytometry; stronger effect = higher value | fluorescence intensity (test concentration not listed) | AID 624483; in the data active = fluorescence intensity above about 16000; inconclusive = no clear call, values can overlap the other calls
BoNT F protease: BoNT/F light chain protease inhibitors, primary screen, biochemical, flow cytometry, MLPCN library; AID 588497, 2011; Multiplex microsphere protease cleavage assay; inhibition, % at 10 µM; 0.22% of 360,000 active; in the data active = inhibition above about 35%, passing the limit was not always enough; inconclusive = no clear call, values can overlap the other calls; also: plate controls were buffer without enzyme for full effect and enzyme alone for no effect
* marks the source's active call; other numbers are inactive results; ? = inconclusive; / = not tested or not shown. Rule as the data show it, unless noted: active = inhibition above about 30%; inconclusive = no clear call, values can overlap the other calls; inactive = below that.

SMILES	BoNT-A LC inh2	DUSP3 inh	Anthrax LF prot	SARS 3CLpro inh	Autofluor counter	BoNT F protease
CC1(c2nnnn2-c2ccc3c(c2)OCCO3)CCC(=O)N1CCCn1ccnc1 (stereo not drawn)	-0.1	/	-0.5	/	5716	-2.8
O=C(Nc1ccon1)c1cccc(S(=O)(=O)N2CCCCC2)c1	-0.9	17.4	-8.3	0.7	4223	5.2
O=C(N/N=C/c1ccc(Br)o1)/C(=C/c1ccc([N+](=O)[O-])cc1)NC(=O)c1ccccc1	8.8	20.9	6.1	-0.4	9494	8.8
N#Cc1ccccc1NC(=O)COC(=O)c1ccc(F)cc1F	1.5	53.3*	-0.7	0.8	5407	4.1
CCC(CC)C(=O)Nc1cccc(C(=O)NCCc2ccc(S(N)(=O)=O)cc2)c1	-1.2	18.1	1.0	-0.9	23028*	-0.4
CC(C)(C)NC(=O)CN(C(=O)CCC(=O)Nc1nccs1)c1cccc(C(F)(F)F)c1	3.8	0.1	-0.7	3.9	3698	-3.9
Cc1ccccc1N(C(=O)Cc1ccsc1)C(C(=O)NC1CCCCC1)c1ccc(F)cc1 (stereo not drawn)	1.7	56.3*	2.0	-0.7	9780	2.3
Cc1cc(C)c2[nH]c(=O)c(C(c3nnnn3CC3CCCO3)N3CCC(C)CC3)cc2c1 (stereo not drawn)	?	17.5	-1.2	3.0	26168*	-3.3
C=CCn1c(O)c(N=NC(=O)OC(C)(C)C)c2ccccc21	-1.0	12.6	-1.9	-3.2	10796	0.2
CCOc1nc(C)cc(C)c1S(=O)(=O)c1cccc(C)c1	/	15.1	/	2.7	/	/
O=C(Nc1nc2ccc(S(=O)(=O)N3CCCCC3)cc2s1)c1cccnc1	6.0	10.8	-6.8	0.8	21943*	6.3
CCOC(=O)[C@H]1[C@H]2COc3ccc(OC)cc3[C@@H]2N2C(=O)CN(CC3CCCO3)C(=O)[C@@]12C (stereo partly drawn)	-0.3	/	-5.4	/	4158	1.4
c1csc(CN2CCNCC2)c1	-0.8	55.5*	-5.0	-0.3	4382	-1.1
CC1CCCCC12NC(=O)N(CC(=O)OCC(=O)N(C)C1CCCCC1)C2=O (stereo not drawn)	-3.3	/	-2.9	/	4477	-4.0
O=C(NCc1ccccc1)c1cc(-c2cccs2)on1	5.1	-0.8	-8.8	0.8	18644*	6.9
C=C(C)C1CC=C(C)/C(=N/NC(=O)COc2ccc(C)cc2)C1 (stereo not drawn)	2.3	4.4	0.2	3.8	21182*	1.8
O=C(NC12CC3CC(CC(C3)C1)C2)C1CCCN1C(=O)NC1CCCCC1 (stereo not drawn)	0.8	-4.4	-3.9	2.4	3667	-2.6
O=S(=O)(c1cccc2nsnc12)N1CCc2ccccc2C1	?	7.6	-4.1	0.8	21361*	6.6
CCOc1ccc2ccc(OCC)c(/C=N/n3cnnc3)c2c1	-1.1	20.4	-0.2	-7.0	3995	13.9
Cc1cc(NC(=O)CSc2nc3ccccc3c(=O)n2CCCC(=O)NCc2ccccc2)n[nH]1	-1.6	24.7	-2.2	-3.3	16651*	-9.8
COc1cc(/C=C/c2nc3ccccc3c(=O)[nH]2)cc(Cl)c1O	-1.4	57.5*	-2.7	-2.4	5648	0.7
CCCCOC(=O)c1ccc(NC(=O)c2ccccc2OC)cc1	-0.3	-11.7	-0.5	11.4	2532	2.2
O=C(CSc1nnc(-c2ccccc2)n1-c1ccccc1)c1cccs1	?	0.2	-1.1	1.0	21163*	-6.1
O=C(O)C1CC(Br)C(Br)CC1C(=O)O (stereo not drawn)	0.0	/	-1.8	/	3770	7.1
Cc1nn(-c2ccc(Cl)cn2)c2c1C(=O)CC(C)(C)C2Br (stereo not drawn)	-0.6	/	-1.4	/	3889	-5.1
SMILES	BoNT-A LC inh2	DUSP3 inh	Anthrax LF prot	SARS 3CLpro inh	Autofluor counter	BoNT F protease
Cc1cccc2nc(CNC(=O)C3CCC(=O)N(Cc4ccccc4F)C3)cn12 (stereo not drawn)	0.8	14.5	0.1	-2.2	5777	3.6
COc1ccc(Cl)cc1C(=O)NNC(=O)CN1C(=O)C2CC=CCC2C1=O (stereo not drawn)	-0.2	47.1	0.7	-5.0	4120	2.8
CCOC(=O)c1cc2c(=O)n3ccccc3nc2n(C(C)C)c1=NC(=O)c1ccncc1	1.0	1.1	-1.0	2.0	4250	13.1
COc1ccc2cc(S(=O)(=O)NC3CC(C)(C)NC(C)(C)C3)ccc2c1	-1.1	13.7	-1.4	-2.3	?	2.2
CCN(C(=O)CSc1nc2nc(C)cc(C)n2n1)c1cccc(C)c1	0.6	13.1	-2.3	1.8	16126*	1.8
CCc1ccc2c(c1)C(c1ccc(N3CCOCC3)cc1)=NNC(c1ccncc1)=N2	-0.9	31.2	2.6	0.8	4664	-5.1
CC(C)(C)S(=O)(=O)N1C[C@H]2CC/C=C\C/C=C\2[C@@H]1CCO	0.1	/	-0.1	/	3322	-4.0
COc1ccc2nc(C)cc(N3CCOCC3)c2c1	2.1	-17.1	-5.6	5.0	19626*	4.6
COc1ccc(CN2C(=O)c3cccnc3C2O)cc1 (stereo not drawn)	-3.2	-12.2	-9.0	2.8	3920	-42.6
NC(=O)c1cc(S(=O)(=O)NC2CCCCC2)co1	?	10.3	-2.2	-0.2	22647*	-2.6
COc1ccccc1CNC(=O)c1c(N)n(CCCN2CCOCC2)c2nc3ccccc3nc12	13.1	9.7	0.9	2.0	18665*	2.0
COc1ccc(C(=O)OC2CCN(c3ncc(C(F)(F)F)cc3Cl)CC2)cc1	0.6	3.6	1.9	-0.5	5195	4.6
O=C(NCc1ccccc1Cl)/C(=C\c1cccnc1)NC(=O)c1ccccc1	-3.1	58.5*	2.9	5.5	3565	4.4
O=C(NCc1ccccn1)c1ccc(Cl)s1	-0.5	7.8	0.2	5.2	6009	2.1
Cc1cc(NS(=O)(=O)c2ccc(NC(=O)NC3CCCCC3)cc2)no1	-3.6	19.1	-7.4	-0.7	17035*	-4.9
CCCNS(=O)(=O)c1ccc(NC(=O)c2cccnc2)cc1	0.5	28.5	-0.3	3.3	20443*	1.2
CCOC(=O)C1CCN(CC(O)COc2ccc(C(=O)CC)cc2)CC1 (stereo not drawn)	0.3	-3.7	-2.7	-5.4	22284*	-1.3
CN(CCO)CCC(=O)NC1(C)CS(=O)(=O)CC1S(=O)(=O)O (stereo not drawn)	-1.5	15.2	3.4	0.3	4839	1.0
CCOC(=O)c1c(C)n(C)c2ccc(OCC(O)CN(CC)CC)cc12 (stereo not drawn)	-0.4	8.7	2.9	-6.6	5998	-12.1
O=C(NCc1cccnc1)c1noc2c1CCCCC2	1.1	-3.8	-0.5	7.1	10589	1.0
COc1ccccc1S(=O)(=O)Cc1ccc(C(=O)NCCN2CCCC2)o1	-1.2	6.2	-0.2	-6.1	22371*	-2.9
O=C1CC(c2ccccc2)CC(O)=C1C=NCCN1CCN(C(=O)Nc2ccccc2)CC1 (stereo not drawn)	1.3	15.3	-2.1	-3.1	22422*	2.8
